Measured values published in PubChem BioAssay (NCI).
This is part of a sample that, as a whole, favours compounds with a hit. Of some 83,000 tested, about 20% had one in any assay.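 Single-concentration screen, 48 h exposure, 96-well plates. Endpoint: percent growth. Below 10 = active.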 Values without a mark were called inactive. Activity calls are given as the source filed them.

Experiments:
Assay in all cases: NCI-60 one-dose screen, 48 h (100 = growth as untreated, 0 = no growth, -100 = all killed)
Conditions in all cases: 10 µM unless noted
HT29 colon = tested on: HT29 colon
SNB-75 CNS = tested on: SNB-75 CNS
SNB-19 CNS = tested on: SNB-19 CNS
U251 CNS = tested on: U251 CNS
PC-3 prostate = tested on: PC-3 prostate
SK-MEL-5 melanoma = tested on: SK-MEL-5 melanoma
UACC-62 melanoma = tested on: UACC-62 melanoma
LOX IMVI melanoma = tested on: LOX IMVI melanoma
SK-MEL-28 melanoma = tested on: SK-MEL-28 melanoma
SK-MEL-2 melanoma = tested on: SK-MEL-2 melanoma
SN12C renal = tested on: SN12C renal
UO-31 renal = tested on: UO-31 renal
TK-10 renal = tested on: TK-10 renal
ACHN renal = tested on: ACHN renal
CAKI-1 renal = tested on: CAKI-1 renal
A498 renal = tested on: A498 renal
CCRF-CEM leukemia = tested on: CCRF-CEM leukemia
MOLT-4 leukemia = tested on: MOLT-4 leukemia
SR leukemia = tested on: SR leukemia
EKVX NSCLC = tested on: EKVX NSCLC

Row | SMILES | growth (HT29 colon) | growth (SNB-75 CNS) | growth (SNB-19 CNS) | growth (U251 CNS) | growth (PC-3 prostate) | growth (SK-MEL-5 melanoma) | growth (UACC-62 melanoma) | growth (LOX IMVI melanoma) | growth (SK-MEL-28 melanoma) | growth (SK-MEL-2 melanoma) | growth (SN12C renal) | growth (UO-31 renal) | growth (TK-10 renal) | growth (ACHN renal) | growth (CAKI-1 renal) | growth (A498 renal) | growth (CCRF-CEM leukemia) | growth (MOLT-4 leukemia) | growth (SR leukemia) | growth (EKVX NSCLC)
1 | S=C1SCN(Cc2ccccc2)CN1Cc1ccco1 | 27.4% | 92.1% | 101% | 97.3% | 90.3% | 87.3% | 91.6% | 81.6% | 105% | 81.1% | 93.5% | 78.6% | 28.7% | 107% | 96.7% | 99% | 10.8% | 51.6% | 22% | –
2 | Nc1nc(Cl)c2[nH]cnc2n1 | 110% | 79.6% | 92.9% | 97.6% | 122% | 105% | 100% | 105% | 113% | 85.4% | 92.4% | 93.5% | 103% | 96.4% | 89.4% | 95.1% | 115% | 114% | 95.6% | –
3 | COc1cccc(CCC2C(=O)CCCC2=O)c1 | 111% | 108% | 96.8% | 109% | 104% | 104% | 103% | 117% | 119% | 112% | 106% | 84.3% | 115% | – | 106% | 131% | 102% | – | 99.1% | 116%
4 | CCC(CCC(C)C1CCC2C3CC=C4CC(O)CCC4(C)C3CCC12C)C(C)C (configuration not stated) (tested in a mixture with another compound) | 98.9% | 119% | 98.6% | 90.2% | 45.8% | 96% | 95% | 99.1% | 91.7% | 24.3% | 84.4% | 93.6% | 139% | – | 108% | 104% | 60% | 70.6% | 101% | 115%
5 | N#CCCN(CCO)c1ccccc1 | 93.7% | 100% | 101% | 101% | 86.7% | 99.9% | 103% | 107% | 108% | 101% | 97.6% | 89.5% | 93.7% | 106% | – | 96.4% | – | 90% | 86.3% | –
6 | NC(N)=NC(N)=NCCCc1ccccc1 | 68.2% [100 µM] | 57.5% [100 µM] | 77.8% [100 µM] | 83.7% [100 µM] | 52.7% [100 µM] | 28.6% [100 µM] | 88.4% [100 µM] | 57.4% [100 µM] | 97% [100 µM] | 70.7% [100 µM] | 79.3% [100 µM] | 65.9% [100 µM] | – | 65.8% [100 µM] | 63.7% [100 µM] | 68.3% [100 µM] | 69.1% [100 µM] | 73.8% [100 µM] | – | 31.8% [100 µM]
7 | O=C(Nc1ccc(OCc2nnc(-c3ccccc3)o2)c(F)c1)Nc1ccc(Cl)c(C(F)(F)F)c1 | 9.92% (active) | 40.2% | 29.9% | 7.14% (active) | -16.2% (active) | 4.6% (active) | 27.4% | 7.41% (active) | 49.2% | 16.2% | 16.1% | -19% (active) | 33.7% | 9.47% (active) | 16.4% | 18% | 18.9% | 13.7% | 0.0728% (active) | –
8 | O=C(Nc1cccc(C(F)(F)F)c1)Nc1ccc(OCc2nnc(-c3ccc(Cl)cc3)o2)c(F)c1 | 60.2% | 39.4% | 69.9% | 52.7% | 45.9% | 77.5% | 68.8% | 63.5% | 73.5% | 78.7% | 77.3% | 73.9% | 81.3% | 51.2% | – | 79% | 60.8% | 66.7% | 66.3% | –
9 | Nc1nonc1-c1nc2ccccc2n1CC(=O)Nc1ccc2c(c1)COC2=O | 85.1% | 36.5% | 87.6% | 94.4% | 80% | 77.8% | 72.9% | 73.2% | 93.1% | 89.4% | 92.2% | 60.6% | 94.7% | 92.2% | 74.5% | 63.7% | – | 101% | – | –
10 | Nc1ccc2c3c(cccc13)-c1ccccc1-2 | 108% | 74.2% | 97.7% | 94.9% | 73% | 98.4% | 84.7% | 91.7% | 110% | 105% | 55.8% | 32.3% | 116% | 95.2% | 69.4% | 85.9% | 25.1% | 32.4% | 93.1% | –
11 | CN(C)c1nc(N)nc(Cn2c(-c3nonc3N)nc3ccccc32)n1 | 72.9% | 56.4% | 91.8% | 90.1% | 82.6% | 86.9% | 73% | 76.6% | 82% | 90.5% | 95.3% | 65.2% | 107% | 88.3% | 77.9% | 82.5% | 78.9% | 90.8% | – | –
12 | CSc1nc2c(c(=O)[nH]1)C(c1ccc(Cl)cc1)C1=C(N2)/C(=C/c2ccc(Cl)cc2)CNC1 (configuration not stated) | -36.6% (active) | 51.9% | 46.8% | -16.1% (active) | 42% | 77.1% | 89.2% | -61.3% (active) | 87.9% | 78.4% | 39.7% | 16.8% | 78.9% | 72.5% | 76.8% | 18.3% | – | – | -16.2% (active) | –
13 | OC(Cc1cccnc1)c1ccccc1 (configuration not stated) | 106% | 99.7% | 98.9% | 98.1% | 101% | 102% | 97.4% | 101% | 108% | 102% | 99.3% | 93.3% | – | – | 119% | 86.5% | 80.2% | 94.3% | 92.6% | 113%
14 | COc1cccc(C2C(C#N)=C(N)Oc3cc(OC)ccc32)c1 (configuration not stated) | -21.2% (active) | 46.1% | 44.1% | 3.36% (active) | -2.64% (active) | -4.55% (active) | 30.9% | 13.2% | 56.2% | 19.8% | 24.9% | 41.6% | 50.6% | 29.7% | 20.6% | – | – | 1.42% (active) | -30.3% (active) | –
15 | O=C(OCCBr)c1ccc(Cl)c([N+](=O)[O-])c1 | 45.4% | 104% | 38.9% | -31.7% (active) | 70% | 113% | 104% | 91.1% | 60% | 94.1% | 102% | 88.9% | 106% | 104% | – | 97.6% | – | 83.7% | 86.5% | –
16 | CCN(CC)CCOc1ccc(C2=C(c3ccccc3)CCc3cc(OC)ccc32)cc1 | -50% (active) | 44.2% | 53.8% | 22.2% | 7.49% (active) | -68% (active) | -60.2% (active) | -59.6% (active) | -96.2% (active) | -83.1% (active) | 52.3% | -76.7% (active) | -21.1% (active) | 50.5% | -26.1% (active) | -4.36% (active) | -37.8% (active) | -49.7% (active) | -42.1% (active) | –
17 | CCCCCCOc1ccc(/C=N/NC(N)=S)cc1 | 38.7% | 58.9% | 80.1% | 58.4% | 49.4% | 53.6% | 44.6% | 55.6% | 76.1% | 69.6% | 22.2% | 17.8% | 54.3% | 61.6% | – | 99.7% | 6.97% (active) | 7.23% (active) | 69.5% | –
